Data as given in PubChem BioAssay AID1159580 (chemical genetic matrix, 2015).
The whole screen tested about 5,500 compounds, of which about 2,000 (36%) were called active. Inconclusive results (about 18%) are left out. This is one part of the list. Unmarked numbers belong to inactive results. No stated cut-off is given here; in the data, active means normalized growth mostly below about 0.91 (no sharp cut-off); inconclusive means no clear call, values can overlap the other calls; inactive means mostly above about 0.92.

Experiment: chemical genetic growth profiling, strain panel (AID 1159580);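 further: tested at 20 µM; growth read once vehicle control cultures reached saturation at 30 °C; 1 = growth at the plate median or of vehicle wells; lower values mean less growth of the strain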
Conditions: growth OD

C=C1C2CCC3(C)C(c4ccoc4)OC(=O)CC13OC1CC(OC(C)=O)C(C)(C)C(CC(=O)OC)C12C (stereo unspecified)
normalized growth (S. cerevisiae deletion strains, locus YJL168C, strain set2, hits give low values): 0.998 | normalized growth (S. cerevisiae deletion strains, locus YJL187C, strain SWE1 (second series), hits give low values): 1 | normalized growth (S. cerevisiae deletion strains, locus YJR043C, strain POL32, hits give low values): 1.02 | normalized growth (S. cerevisiae deletion strains, locus YKL068W, hits give low values): 1.17 [resistant] (active) | normalized growth (S. cerevisiae deletion strains, locus YKL085W, strain MDH1 (second series), hits give low values): 1.08 [resistant] (active) | normalized growth (S. cerevisiae deletion strains, locus YKL085W, strain MDH1, hits give low values): 1.08 [resistant] (active) | normalized growth (S. cerevisiae deletion strains, locus YKL160W, strain elf1, hits give low values): 1.01 | normalized growth (S. cerevisiae deletion strains, locus YKR001C, strain vps1, hits give low values): 1.02 | normalized growth (S. cerevisiae deletion strains, locus YKR026C, strain gcn3, hits give low values): 1 | normalized growth (S. cerevisiae deletion strains, locus YKR091W, strain srl3, hits give low values): 1 | normalized growth (S. cerevisiae deletion strains, locus YLL001W, strain dnm1, hits give low values): 1.01 | normalized growth (S. cerevisiae deletion strains, locus YLL026W, hits give low values): 1 | normalized growth (S. cerevisiae deletion strains, locus YLL041C, strain sdh2, hits give low values): 1 | normalized growth (S. cerevisiae deletion strains, locus YLR027C, strain aat2, hits give low values): 0.991 | normalized growth (S. cerevisiae deletion strains, locus YLR039C, strain RIC1, hits give low values): 0.988 | normalized growth (S. cerevisiae deletion strains, locus YLR058C, strain SHM2, hits give low values): 1 | normalized growth (S. cerevisiae deletion strains, locus YLR102C, strain apc9, hits give low values): 1.01 | normalized growth (S. cerevisiae deletion strains, locus YLR221C, strain rsa3, hits give low values): 0.995 | normalized growth (S. cerevisiae deletion strains, locus YLR258W, strain gsy2, hits give low values): 0.994 | normalized growth (S. cerevisiae deletion strains, locus YLR262C, strain YPT6 (second series), hits give low values): 0.972 | normalized growth (S. cerevisiae deletion strains, locus YLR262C, strain YPT6, hits give low values): 0.933 | normalized growth (S. cerevisiae deletion strains, locus YLR268W, strain sec22, hits give low values): 0.984 | normalized growth (S. cerevisiae deletion strains, locus YLR320W, strain mms22, hits give low values): 1.01 | normalized growth (S. cerevisiae deletion strains, locus YLR342W, strain FKS1, hits give low values): 0.992 | normalized growth (S. cerevisiae deletion strains, locus YLR357W, strain rsc2, hits give low values): 1.02 | normalized growth (S. cerevisiae deletion strains, locus YLR370C, strain arc18, hits give low values): 0.998 | normalized growth (S. cerevisiae deletion strains, locus YLR371W, strain rom2, hits give low values): 1.01 | normalized growth (S. cerevisiae deletion strains, locus YLR384C, strain iki3, hits give low values): 1.01 | normalized growth (S. cerevisiae deletion strains, locus YLR418C, strain cdc73, hits give low values): 0.983 | normalized growth (S. cerevisiae deletion strains, locus YML016C, strain PPZ1, hits give low values): 1.03 | normalized growth (S. cerevisiae deletion strains, locus YML032C, strain rad52, hits give low values): 0.999 | normalized growth (S. cerevisiae deletion strains, locus YML120C, strain ndi1, hits give low values): 1.01 | normalized growth (S. cerevisiae deletion strains, locus YML124C, strain tub3, hits give low values): 0.993 | normalized growth (S. cerevisiae deletion strains, locus YMR058W, strain fet3, hits give low values): 1.02 | normalized growth (S. cerevisiae deletion strains, locus YMR078C, strain ctf18, hits give low values): 0.988 | normalized growth (S. cerevisiae deletion strains, locus YMR125W, strain sto1, hits give low values): 1.01 | normalized growth (S. cerevisiae deletion strains, locus YMR129W, hits give low values): 1 | normalized growth (S. cerevisiae deletion strains, locus YMR205C, strain PFK2, hits give low values): 0.97 | normalized growth (S. cerevisiae deletion strains, locus YMR223W, strain ubp8, hits give low values): 0.991 | normalized growth (S. cerevisiae deletion strains, locus YMR231W, strain pep5, hits give low values): 1 | normalized growth (S. cerevisiae deletion strains, locus YMR307W, strain GAS1, hits give low values): 1.03 | normalized growth (S. cerevisiae deletion strains, locus YNL067W, strain RPL9B, hits give low values): 0.998 | normalized growth (S. cerevisiae deletion strains, locus YNL071W, strain lat1, hits give low values): 1.01 | normalized growth (S. cerevisiae deletion strains, locus YNL153C, strain GIM3, hits give low values): 1.02 | normalized growth (S. cerevisiae deletion strains, locus YNL209W, strain ssb2, hits give low values): 1.02 | normalized growth (S. cerevisiae deletion strains, locus YNL233W, strain BNI4, hits give low values): 1 | normalized growth (S. cerevisiae deletion strains, locus YNL248C, strain rpa49, hits give low values): 1.02 | normalized growth (S. cerevisiae deletion strains, locus YNL250W, strain rad50, hits give low values): 0.982 | normalized growth (S. cerevisiae deletion strains, locus YNL271C, strain bni1, hits give low values): 1 | normalized growth (S. cerevisiae deletion strains, locus YNL298W, strain CLA4, hits give low values): 0.997 | normalized growth (S. cerevisiae deletion strains, locus YNL307C, strain MCK1, hits give low values): 0.999 | normalized growth (S. cerevisiae deletion strains, locus YNL322C, strain KRE1 (second series), hits give low values): 1.02 | normalized growth (S. cerevisiae deletion strains, locus YNR049C, strain mso1, hits give low values): 1.02 | normalized growth (S. cerevisiae deletion strains, locus YNR052C, strain pop2, hits give low values): 1.01 | normalized growth (S. cerevisiae deletion strains, locus YOL006C, strain TOP1, hits give low values): 0.984 | normalized growth (S. cerevisiae deletion strains, locus YOL012C, strain htz1): 1.69 | normalized growth (S. cerevisiae deletion strains, locus YOL147C, strain pex11, hits give low values): 0.999 | normalized growth (S. cerevisiae deletion strains, locus YOR001W, strain rrp6, hits give low values): 1.03 | normalized growth (S. cerevisiae deletion strains, locus YOR061W, strain CKA2, hits give low values): 1.01 | normalized growth (S. cerevisiae deletion strains, locus YOR069W, strain VPS5, hits give low values): 1.01 | normalized growth (S. cerevisiae deletion strains, locus YOR070C, strain gyp1, hits give low values): 1.02 | normalized growth (S. cerevisiae deletion strains, locus YOR080W, strain dia2, hits give low values): 1.01 | normalized growth (S. cerevisiae deletion strains, locus YOR083W, strain WHI5, hits give low values): 1 | normalized growth (S. cerevisiae deletion strains, locus YOR106W, strain vam3, hits give low values): 0.999 | normalized growth (S. cerevisiae deletion strains, locus YOR136W, strain idh2, hits give low values): 0.989 | normalized growth (S. cerevisiae deletion strains, locus YOR144C, strain elg1, hits give low values): 1 | normalized growth (S. cerevisiae deletion strains, locus YOR184W, strain ser1, hits give low values): 1 | normalized growth (S. cerevisiae deletion strains, locus YOR265W, strain rbl2, hits give low values): 1.01 | normalized growth (S. cerevisiae deletion strains, locus YOR270C, strain vph1, hits give low values): 0.951 | normalized growth (S. cerevisiae deletion strains, locus YOR290C, strain snf2, hits give low values): 0.996 | normalized growth (S. cerevisiae deletion strains, locus YOR316C, strain cot1, hits give low values): 1.01 | normalized growth (S. cerevisiae deletion strains, locus YPL051W, strain arl3, hits give low values): 1.01 | normalized growth (S. cerevisiae deletion strains, locus YPL078C, strain atp4, hits give low values): 1 | normalized growth (S. cerevisiae deletion strains, locus YPL106C, strain sse1, hits give low values): 0.989 | normalized growth (S. cerevisiae deletion strains, locus YPL240C, strain hsp82, hits give low values): 1.02 | normalized growth (S. cerevisiae deletion strains, locus YPR119W, strain clb2, hits give low values): 0.998 | normalized growth (S. cerevisiae deletion strains, locus YPR141C, strain kar3, hits give low values): 1.01 | normalized growth (S. cerevisiae deletion strains, locus YPR163C, strain tif3, hits give low values): 0.991 | normalized growth (S. cerevisiae deletion strains, locus YPR167C, strain met16, hits give low values): 1 | normalized growth (S. cerevisiae deletion strains, strain wtn01, hits give low values): 0.983 | normalized growth (S. cerevisiae strains, strain wild type, hits give low values): 1.01
